RBX1-CUL1 inh: inhibitors of human ROC1-CUL1 ubiquitin ligase activity; E3 ubiquitin-protein ligase RBX1 (Homo sapiens) + Cullin-1 (Homo sapiens), P62877+Q13616; in vitro K48 di-Ub FRET, acceptor:donor ratio, 45 min; inhibition, % at 10 µM; 0.6% of 140,000 active; AID 1347404, 2020; in the data active means inhibition above about 25%
Target sequence (P62877 whole entry, looked up): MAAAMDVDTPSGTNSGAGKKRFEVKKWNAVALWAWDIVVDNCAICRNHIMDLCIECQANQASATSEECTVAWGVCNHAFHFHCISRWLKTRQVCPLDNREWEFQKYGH
Target sequence (Q13616 whole entry, looked up): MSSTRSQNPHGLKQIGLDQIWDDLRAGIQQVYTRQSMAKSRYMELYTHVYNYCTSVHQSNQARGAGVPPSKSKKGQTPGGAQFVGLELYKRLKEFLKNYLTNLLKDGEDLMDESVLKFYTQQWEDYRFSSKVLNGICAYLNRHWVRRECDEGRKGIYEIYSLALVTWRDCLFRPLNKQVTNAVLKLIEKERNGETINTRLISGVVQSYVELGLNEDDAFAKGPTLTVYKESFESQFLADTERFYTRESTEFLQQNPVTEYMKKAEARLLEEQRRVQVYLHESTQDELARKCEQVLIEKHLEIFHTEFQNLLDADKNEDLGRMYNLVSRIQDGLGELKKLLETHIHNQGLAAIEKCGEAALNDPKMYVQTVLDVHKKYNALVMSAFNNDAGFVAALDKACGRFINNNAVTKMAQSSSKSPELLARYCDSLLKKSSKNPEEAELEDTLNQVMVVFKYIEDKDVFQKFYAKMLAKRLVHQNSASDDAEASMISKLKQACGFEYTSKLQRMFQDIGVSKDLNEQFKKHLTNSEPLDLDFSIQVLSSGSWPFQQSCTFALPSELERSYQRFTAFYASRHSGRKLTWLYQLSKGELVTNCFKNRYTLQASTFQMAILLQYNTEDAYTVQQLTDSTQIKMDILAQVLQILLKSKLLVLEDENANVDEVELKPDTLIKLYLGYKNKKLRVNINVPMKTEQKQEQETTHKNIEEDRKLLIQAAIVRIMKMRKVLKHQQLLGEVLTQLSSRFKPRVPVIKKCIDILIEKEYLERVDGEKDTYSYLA
Of the large screens only hits and unclear results are named; the others gave an inactive call. Only a selection was taken, and hits are over-represented in it overall.

Cc1c(C)n(CC(O)CN(C2CCCCC2)C2CCCCC2)c2ccccc12 (configuration not stated)	none
CC1=NN(c2ccc(S(N)(=O)=O)cc2)C(=O)/C1=C\c1ccc(N(C)C)c(Br)c1	RBX1-CUL1 inh 68
COc1cccc(/C=C2\CCC(=C3SCCS3)C2=O)c1	none
COc1ccc(Br)cc1/C=C/C(=O)c1ccc(OS(C)(=O)=O)cc1	none
CCCC1=NN(c2ccccc2)C(=O)C1C1c2ccccc2Oc2c1c(CCC)nn2-c1ccccc1 (configuration not stated)	none
COc1ccc(CN2CCC(C(=O)Nc3cccc(-c4cscn4)c3)CC2)c(F)c1	none
N#CC1C(=N)Oc2n[nH]c(-c3ccccc3)c2C1c1ccc(OC(F)(F)F)cc1 (configuration not stated)	none
Cc1ccc(N2C(=O)/C(=C/c3ccc(-c4ccccc4)o3)C(=O)NC2=S)cc1Cl	none
O=C1C(Cl)=CC(=NS(=O)(=O)c2cccs2)c2ccccc21	RBX1-CUL1 inh 41
O=C(/C=C/c1cccs1)c1ccc(OC(=O)c2ccc(Cl)cc2)cc1	none
O=C1NN(c2cccc(Cl)c2)C(=O)/C1=C\c1ccc(F)cc1	RBX1-CUL1 inh 83
Fc1ccc(-c2n[nH]c(=S)n2-c2ccccc2)cc1	RBX1-CUL1 inh 36.0
COc1ccc2c(c1)Cc1sc(NC(=O)c3cccc(F)c3)nc1-2	none
CCOc1ccc(-c2cn3c(n2)sc2cc(C(=O)NCCCN4CCCCCC4)ccc23)cc1	RBX1-CUL1 inh 42
c1ccc2c(c1)c(N1CCOCC1)nn1nnnc21	none
O=C1NCCC1(Sc1ccccc1)Sc1ccccc1	none
Cn1nnnc1SCC(=O)c1ccc(F)cc1	none
COc1ccc(N2CCN(CC(O)COc3ccc(Cl)c(C)c3)CC2)cc1 (configuration not stated)	none
Cc1cc(C(=O)Nc2ccc(C(C)C)cc2)c(C)o1	none
O=C1C(=O)N(CNc2ccccc2Cl)c2ccccc21	none
O=C1NN(c2ccc(I)cc2)C(=O)/C1=C\c1ccc(-c2ccc(Br)cc2C(=O)O)o1	RBX1-CUL1 inh 45
O=C1NN(c2cccc(Cl)c2)C(=O)/C1=C/c1ccc(O)cc1	none
O=C1NN(c2cccc(F)c2)C(=O)/C1=C\c1ccccc1	none
CN(C)c1cc(N/N=C/c2ccc(-c3ccc(C(=O)O)cc3)o2)nc(N(C)C)n1	RBX1-CUL1 inh 62
CCSc1nnc(NC(=O)OC)s1	none
Clc1nn2nnnc2c2ccccc12	RBX1-CUL1 inh 29.7
Cc1cc2ncn(Cc3nc(C4CCCNC4)cc(=O)[nH]3)c2cc1C (configuration not stated)	none
CN(C)c1ccc(/C=C/C2=NC(=O)NC(=O)C2)cc1	none
CCOc1ccccc1C(c1c(C)[nH]n(-c2ccccc2)c1=O)c1c(C)[nH]n(-c2ccccc2)c1=O	RBX1-CUL1 inh 45.6
CCN1C(=O)S/C(=C/c2ccc(-c3cc(C(=O)O)ccc3C)o2)C1=O	none
Cc1sc2nc(-c3ccc(-c4ccc(C(=O)O)cc4)o3)[nH]c(=O)c2c1C	none
O=C(O)c1ccc(/C=C2\SC(=S)N(NC(=O)c3ccccc3)C2=O)cc1	none
COc1cc(-c2cc(-c3ccccc3)c3c(ccc4ncccc43)n2)cc(OC)c1O	none
CCN1C(=O)C(C=N/N=C/c2ccccc2)c2ccc(C3=NNC(=O)CC3)cc21 (configuration not stated)	none
O=C(Nc1ccc(-c2nc3cc(NC(=O)c4ccc(Cl)cc4)ccc3o2)cc1)c1ccc(Cl)cc1	none
CC(C)c1ccc(/C=C/C(=O)NCc2ccc3c(c2)OCO3)cc1	none
CC(C)(C)NS(=O)(=O)c1ccc(NC(=O)c2ccc(Br)cc2)cc1	none
O=S(=O)(Cc1ccc(F)cc1)NCC1CCCO1 (configuration not stated)	none
CC1C(=NC(=O)c2cc(-c3ccc(Br)cc3)on2)C(=O)N(c2ccccc2)N1C (configuration not stated)	none
O=C1C=CC(=O)c2c1c(-c1ccccc1)nn2-c1ccccc1	RBX1-CUL1 inh 92
COc1ccc(C)cc1NC(=O)c1ccc(Cn2nc(C)cc2C)o1	none
COc1cccc(CN2CCCC3(CCN(C(=O)c4cnc(C)cn4)C3)C2)c1 (configuration not stated)	none
CC1Cc2ccccc2N1C(=O)C1CCN(C(=O)c2ccccc2)CC1 (configuration not stated)	none
COc1ccc(OC)c(NC(=O)c2ccc(S(=O)(=O)N3CCCCC3)cc2)c1	none
CCN=C1CC=C(Br)C=C(C(=O)/C=C/c2ccc(F)cc2)C1=O	RBX1-CUL1 inh 27
O=C1NC(=S)N(c2cccc(F)c2)C(=O)/C1=C/c1ccc(Sc2ccc(Cl)cc2)o1	none
O=C(CSc1nc2ccccc2s1)c1c[nH]c2ccccc12	none
CN1CCN(C(=O)CCN2C(=O)/C(=C\c3ccccc3)SC2=S)CC1	none
COc1ccc(-c2cc(=O)n(-c3ccccc3)[nH]2)cc1OC	none
O=C(COc1ccc(Br)cc1Cl)Nc1ccc(S(=O)(=O)N2CCOCC2)cc1	none
Clc1c2ccccc2nc2c1[nH]c1ccccc12	none
C=CCOc1ccc(/C=C2/SC(=O)N(CC(=O)Nc3ccc(C)c(C)c3)C2=O)cc1OC	none
CN(C)c1ccc(-c2ccc(O)cc2O)cc1	none
CC(C)COc1ccc(S(=O)(=O)NCCNS(=O)(=O)c2ccc(OCC(C)C)cc2)cc1	none
O=C1C(Cl)=C(N2CCN(Cc3ccccc3)CC2)C(=O)c2ccccc21	RBX1-CUL1 inh 104
C1=C(c2ccc(-c3ccccc3)cc2)N2C(=NN=C(c3ccccc3)C2c2ccccc2)S1 (configuration not stated)	none
O=C1N=c2ccccc2=C1c1sc(Nc2ccc(Br)cc2)nc1O	none
O=C(Oc1cccc2cccnc12)c1ccccc1I	none
N#CC1C(=N)Oc2n[nH]c(-c3ccc(-c4ccccc4)cc3)c2C1c1ccccn1 (configuration not stated)	RBX1-CUL1 inh 31
Cc1ccc(S(=O)(=O)Nc2ccccc2-c2ccccc2NS(=O)(=O)c2ccc(C)cc2)cc1	none
COc1cc(/C=C2/C(C)=C(C#N)c3nc(N)c(C#N)c(C)c32)cc(Br)c1O	none
COCc1cc(C)nc(OCC(=O)N/N=C/c2ccc(-c3cc(C(=O)OC)ccc3Cl)o2)c1C#N	none
c1ccc(Nc2nc(Nc3ccccc3)nc(-n3cccn3)n2)cc1	none
Cc1cccc(N2C(=O)/C(=C/c3cccn3-c3cccc(C(=O)O)c3)C(=O)NC2=S)c1	none
COc1ccc(S(=O)(=O)NC2CCCC2)cc1C(C)C	none
CN(C)c1nc(SCC(N)=O)nc(N(C)C)n1	none
O=C(NCc1cccnc1N1CCN(c2ccccn2)CC1)c1cnccn1	none
CCOc1ccc(C2c3c(C)nn(-c4ccccc4)c3OC(=N)C2C#N)cc1 (configuration not stated)	none
CCOc1ccc2c(c1)c(=O)c(S(=O)(=O)c1ccc(C)cc1)cn2Cc1ccccc1Cl	none
Cc1c(CC(=O)NCCn2cccn2)c2c(n1CC(C)C)CC(C)(C)CC2=O	none
COCC(=O)Nc1cc(C(=O)NC(c2ccncc2)c2ccccc2C)c2c(c1)nc(C1CCC1)n2C (configuration not stated)	none
Cc1c(C(=O)O)cccc1-n1c(C)cc(/C=N/NC(=O)c2cc3ccccc3o2)c1C	none
O=C(CSc1nc2ccccc2nc1SCC(=O)c1ccccc1)c1ccccc1	none
O=C(O)C(Cc1ccccc1)NS(=O)(=O)c1cccs1 (configuration not stated)	none
CCN=C1CC=CC=C(C(=O)/C=C/c2cccc(Cl)c2Cl)C1=O	RBX1-CUL1 inh 37.6
COC12C=CC(CC1)C1=C2C(=O)c2c(OC(=O)c3ccccc3)ccc(OC(=O)c3ccccc3)c2C1=O (configuration not stated)	RBX1-CUL1 inh 70.8
Cc1cccc(N2C(=O)/C(=C/c3cccn3-c3ccc(Cl)cc3)C(=O)NC2=S)c1C	none

Source: PubChem (Pan Lab, Icahn School of Medicine at Mount Sinai)
